Measurements from PubChem BioAssay (NCATS).
Values without a mark were called inactive. Records with an inconclusive call do not appear. A call without a number means that no potency is given here. Calls of active or inactive are those of the source. Unless noted, calls come from the whole dose curve; as a rule, active = well fitted curve in the direction sought with a large enough effect; inconclusive = small, poorly fitted or top-dose-only effect, or another doubt; inactive = no such curve, though single readings can be large; an effect the other way counts as inactive or inconclusive.

Experiments:
[1] = target: Glucagon-like peptide 1 receptor (Homo sapiens) (UniProt P43220); test: qHTS of GLP-1 Receptor Agonists: LOPAC Validation (AID 624148);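 note: higher luminescence signal means agonism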
Glucagon-like peptide 1 receptor (Homo sapiens), sequence (P43220 whole entry, looked up): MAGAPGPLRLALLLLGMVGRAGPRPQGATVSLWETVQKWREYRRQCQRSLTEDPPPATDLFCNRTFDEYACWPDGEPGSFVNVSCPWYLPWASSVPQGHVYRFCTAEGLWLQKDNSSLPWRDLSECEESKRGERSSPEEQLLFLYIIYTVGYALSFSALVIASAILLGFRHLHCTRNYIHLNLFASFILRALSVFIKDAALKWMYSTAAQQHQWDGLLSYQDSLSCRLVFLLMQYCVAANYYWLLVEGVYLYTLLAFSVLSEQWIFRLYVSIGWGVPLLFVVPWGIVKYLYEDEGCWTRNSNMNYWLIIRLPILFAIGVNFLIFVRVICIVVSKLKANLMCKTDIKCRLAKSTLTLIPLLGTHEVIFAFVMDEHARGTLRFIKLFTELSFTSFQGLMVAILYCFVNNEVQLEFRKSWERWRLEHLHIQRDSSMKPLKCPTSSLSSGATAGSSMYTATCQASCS
How it was run: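 HEK293 cells stably co-expressing GLP-1R and a cAMP-responsive luciferase reporter, plated 12 hours before compound, then incubated 4-6 hr at 37 deg C. Luminescence read 12 min after detection reagent.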

[2] = qHTS assay for small molecule activators of the p53 signaling pathway (AID 651743; active = well fitted activation curve with a large enough effect in the signal ratio, not every such curve was filed as active; the % refers to the signal ratio; note: series mostly up to about 92 µM); settings: HCT-116 p53RE-bla, beta-lactamase FRET ratio, 16 h; activation: hits give high values
How it was run: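 Following 16 hours of compound exposure at 37 C, HCT-116 cells bearing the p53RE-bla reporter were loaded with LiveBLAzer B/G FRET substrate for 2 hours at room temperature and fluorescence intensity was recorded.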

[3] = qHTS assay for environmental chemicals that activate the Aryl hydrocarbon Receptor (AhR) signaling pathway (AID 651777); settings: 1A2-DRE human hepatoma cells, luciferase, 24 h; activation: hits give high values; note: nearly all actives have a fitted effect of over 15% in size
How it was run: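 Following a 24 hr incubation with test chemicals at 37 C and 5% CO2, 1A2-DRE human hepatoma cells received One-Glo reagent; after 30 min at room temperature, luciferase output reflected CYP1A2 induction via AhR.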

[4] = target: Peroxisome proliferator-activated receptor alpha (Homo sapiens) (UniProt Q07869); test: qHTS assay for small molecule agonists of the peroxisome proliferator-activated receptor alpha (PPARalpha) signaling pathway (AID 651778); settings: PathHunter PPARalpha complementation, chemiluminescence, 6 h; max response: hits give high values
Peroxisome proliferator-activated receptor alpha (Homo sapiens), sequence (Q07869 whole entry, looked up, the tested form may be a part): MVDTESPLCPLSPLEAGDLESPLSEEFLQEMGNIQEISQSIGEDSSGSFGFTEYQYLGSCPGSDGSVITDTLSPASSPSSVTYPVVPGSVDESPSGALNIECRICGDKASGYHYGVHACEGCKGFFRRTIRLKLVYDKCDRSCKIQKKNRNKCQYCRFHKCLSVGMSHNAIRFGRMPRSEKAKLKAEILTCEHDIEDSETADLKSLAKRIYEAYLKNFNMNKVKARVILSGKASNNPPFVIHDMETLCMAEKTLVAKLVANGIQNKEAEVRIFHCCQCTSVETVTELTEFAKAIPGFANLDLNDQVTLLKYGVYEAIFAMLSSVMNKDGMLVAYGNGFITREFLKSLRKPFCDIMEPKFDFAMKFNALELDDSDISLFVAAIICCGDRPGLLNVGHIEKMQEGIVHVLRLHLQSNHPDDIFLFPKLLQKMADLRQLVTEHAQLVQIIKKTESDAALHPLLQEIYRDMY
How it was run: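 Enzyme-fragment complementation assay in which ligand-bound PPARalpha translocates and forms an active enzyme that generates chemiluminescence. Cells were plated overnight, exposed to compound for 6 hr at 37 C, and then given detection reagent for 60 min at room temperature.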

[5] = qHTS of Nrf2 Activators: LOPAC Validation (AID 624149)
How it was run: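 Luciferase signal from ARE activation, read with Steady-Glo after 30 min at room temperature. Compounds were pin-transferred onto AREc32_Fluc cells (1000/well, OPTI-MEM/5% FBS, seeded overnight) and left 24 hr at 37 deg C.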

[6] = HTS Assay for Allosteric Antagonists of the Human D2 Dopamine Receptor: Hit Validation in HTRF (AID 624455);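 note: stable D1 dopamine receptor cell line scored for blocking the D1 response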
How it was run: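 Inhibition of the D1-mediated response was measured by HTRF. Cells used were a line stably expressing the D1 dopamine receptor.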

[7] = qHTS assay for small molecule activators of the nuclear factor-kappa B (NF-kB) signaling pathway (AID 651749; active = well fitted activation curve with a large enough effect in the signal ratio; the % refers to the signal ratio; note: series mostly up to about 77 µM); settings: NF-kB-bla ME-180 cells, beta-lactamase FRET ratio, 16 h; hits give high values
How it was run: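 In this qHTS format, compounds acting as activators increase NF-kB-driven beta-lactamase in ME-180 cells, measured as disrupted FRET after 16 hr exposure at 37C and 5% CO2.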

[8] = qHTS assay for small molecule agonists of the antioxidant response element (ARE) signaling pathway (AID 651741; active = well fitted activation curve with a large enough effect in the signal ratio; the % refers to the signal ratio; note: potency is the fitted concentration of half-maximal effect)
How it was run: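 Stably integrated ARE-beta-lactamase reporter HepG2 cells; 16 h compound incubation, 37 C; LiveBLAzer FRET substrate 2 h at room temperature; fluorescence intensity.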

[9] = target: Tumor necrosis factor (Homo sapiens) (UniProt P01375); test: qHTS assay to identify small molecules that stimulate Tumor Necrosis Factor-alpha (TNF-alpha) secretion (AID 651757; active = well fitted curve in the direction sought with a large enough effect in the signal ratio; the % refers to the signal ratio)
Tumor necrosis factor (Homo sapiens), sequence (P01375 whole entry, looked up): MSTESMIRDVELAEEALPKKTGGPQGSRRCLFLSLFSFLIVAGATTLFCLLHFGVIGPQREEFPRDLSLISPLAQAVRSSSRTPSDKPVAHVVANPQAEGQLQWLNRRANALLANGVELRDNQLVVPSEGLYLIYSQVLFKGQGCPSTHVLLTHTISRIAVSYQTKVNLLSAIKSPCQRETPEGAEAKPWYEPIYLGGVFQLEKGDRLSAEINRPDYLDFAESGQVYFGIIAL
How it was run: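 Secreted TNF-alpha quantified by TR-FRET sandwich of two labeled anti-TNF-alpha antibodies, incubated 3 hr at room temperature. Preceded by 17 hr, 37 C compound treatment of THP-1 cells at 3000 cells/well.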

SMILES	Potency [1]	activation [2] [%]	activation [3] [%]	max response [4] [%]	outcome [5]	Potency [6]	activation [7] [%]	Potency [8]	outcome [9]
O=C(CCCN1CCC(O)(c2ccc(Cl)cc2)CC1)c1ccc(F)cc1	inactive	0.976	-0.128	-1.35					
C[C@](N)(Cc1ccc(O)c(O)c1)C(=O)O	inactive	-5.22	-1.04	-1.06	inactive	inactive	0.934		
CN(Cc1cnc2nc(N)nc(N)c2n1)c1ccc(C(=O)N[C@@H](CCC(=O)O)C(=O)O)cc1	inactive			-3.74	inactive			0.154 µM (active)	
CN(C)C(=O)C(CCN1CCC(O)(c2ccc(Cl)cc2)CC1)(c1ccccc1)c1ccccc1	inactive					inactive			
O=c1[nH]cc(F)c(=O)[nH]1	inactive		-0.168	-2.48	inactive	inactive			inactive
